The record followed here is ChEMBL document CHEMBL1961873, “Compounds: GSK PKIS; Assays: Nanosyn kinase panel” (2012).

Structures are written as SMILES.

In experiment [1] the target is Tyrosine-protein kinase Fer (Homo sapiens) (UniProt P16591). Particulars: at 1 µM.
The target in experiment [2] is Tyrosine-protein kinase Fes/Fps (Homo sapiens) (UniProt P07332). Particulars: at 0.1 µM.
Experiment [3] has the same target. Particulars: at 1 µM.
Experiment [4] concerns the target Fibroblast growth factor receptor 1 (Homo sapiens) (UniProt P11362). Particulars: at 0.1 µM.
The target is the same in experiment [5]. Particulars: at 1 µM.
In experiment [6] the target is Fibroblast growth factor receptor 2 (Homo sapiens) (UniProt P21802). To be noted: at 0.1 µM.
Sequence of Fibroblast growth factor receptor 2 (Homo sapiens) (P21802 22-821 limits assumed): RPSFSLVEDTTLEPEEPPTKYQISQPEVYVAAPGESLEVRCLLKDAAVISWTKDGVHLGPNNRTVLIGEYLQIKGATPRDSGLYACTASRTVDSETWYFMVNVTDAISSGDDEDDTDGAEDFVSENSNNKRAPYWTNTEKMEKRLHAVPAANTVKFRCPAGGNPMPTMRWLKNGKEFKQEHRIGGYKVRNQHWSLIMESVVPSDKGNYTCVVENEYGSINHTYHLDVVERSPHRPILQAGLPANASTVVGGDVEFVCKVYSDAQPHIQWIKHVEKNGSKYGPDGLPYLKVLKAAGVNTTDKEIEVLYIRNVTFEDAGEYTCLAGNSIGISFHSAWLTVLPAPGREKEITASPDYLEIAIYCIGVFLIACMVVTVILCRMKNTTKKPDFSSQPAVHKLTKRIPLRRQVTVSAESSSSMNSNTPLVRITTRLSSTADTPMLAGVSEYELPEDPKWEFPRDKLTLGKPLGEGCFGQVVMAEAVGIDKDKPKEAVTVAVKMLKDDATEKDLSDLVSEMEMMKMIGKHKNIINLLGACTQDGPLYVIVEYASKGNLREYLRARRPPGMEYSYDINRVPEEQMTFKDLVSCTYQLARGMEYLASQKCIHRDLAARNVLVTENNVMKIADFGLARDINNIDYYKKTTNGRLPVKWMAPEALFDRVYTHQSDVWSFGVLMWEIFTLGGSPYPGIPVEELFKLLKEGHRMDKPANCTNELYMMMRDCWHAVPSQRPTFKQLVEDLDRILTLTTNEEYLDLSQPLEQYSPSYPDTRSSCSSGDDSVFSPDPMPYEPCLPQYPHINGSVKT
Experiment [7] has the same target. To be noted: at 1 µM.
The target of experiment [8] is Fibroblast growth factor receptor 3 (Homo sapiens) (UniProt P22607). Particulars: at 0.1 µM.
Experiment [9] has the same target. To be noted: at 1 µM.
Experiment [10] has as its target Fibroblast growth factor receptor 4 (Homo sapiens) (UniProt P22455). Particulars: at 0.1 µM.
For experiment [11] the target is unchanged. Particulars: at 1 µM.
Experiment [12] deals with Tyrosine-protein kinase Fgr (Homo sapiens) (UniProt P09769). To be noted: at 0.1 µM.
Sequence of Tyrosine-protein kinase Fgr (Homo sapiens) (P09769 2-529 limits assumed): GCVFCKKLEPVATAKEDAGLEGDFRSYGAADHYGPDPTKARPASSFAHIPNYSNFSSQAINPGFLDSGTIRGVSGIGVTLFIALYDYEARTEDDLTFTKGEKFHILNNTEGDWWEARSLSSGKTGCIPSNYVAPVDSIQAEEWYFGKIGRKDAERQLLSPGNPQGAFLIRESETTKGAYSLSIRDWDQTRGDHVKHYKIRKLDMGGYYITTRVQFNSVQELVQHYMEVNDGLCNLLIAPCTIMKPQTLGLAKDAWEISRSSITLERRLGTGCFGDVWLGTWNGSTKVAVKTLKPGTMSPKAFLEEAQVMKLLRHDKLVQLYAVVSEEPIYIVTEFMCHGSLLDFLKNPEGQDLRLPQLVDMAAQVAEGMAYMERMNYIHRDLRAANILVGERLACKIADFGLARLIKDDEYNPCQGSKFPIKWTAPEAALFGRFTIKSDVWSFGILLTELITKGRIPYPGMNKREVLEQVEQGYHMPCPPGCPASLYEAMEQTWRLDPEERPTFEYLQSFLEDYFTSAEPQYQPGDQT
For experiment [13] the target is unchanged. Particulars: at 1 µM.
Experiment [14] concerns the target Vascular endothelial growth factor receptor 1 (Homo sapiens) (UniProt P17948). To be noted: at 0.1 µM.
The target is the same in experiment [15]. To be noted: at 1 µM.
The target of experiment [16] is Receptor-type tyrosine-protein kinase FLT3 (Homo sapiens) (UniProt P36888). To be noted: at 0.1 µM.
For experiment [17] the target is unchanged. Particulars: at 1 µM.
The subject of experiment [18] is T1, Receptor-type tyrosine-protein kinase FLT3 (Homo sapiens), P36888 [D835Y].
T1 sequence (whole entry): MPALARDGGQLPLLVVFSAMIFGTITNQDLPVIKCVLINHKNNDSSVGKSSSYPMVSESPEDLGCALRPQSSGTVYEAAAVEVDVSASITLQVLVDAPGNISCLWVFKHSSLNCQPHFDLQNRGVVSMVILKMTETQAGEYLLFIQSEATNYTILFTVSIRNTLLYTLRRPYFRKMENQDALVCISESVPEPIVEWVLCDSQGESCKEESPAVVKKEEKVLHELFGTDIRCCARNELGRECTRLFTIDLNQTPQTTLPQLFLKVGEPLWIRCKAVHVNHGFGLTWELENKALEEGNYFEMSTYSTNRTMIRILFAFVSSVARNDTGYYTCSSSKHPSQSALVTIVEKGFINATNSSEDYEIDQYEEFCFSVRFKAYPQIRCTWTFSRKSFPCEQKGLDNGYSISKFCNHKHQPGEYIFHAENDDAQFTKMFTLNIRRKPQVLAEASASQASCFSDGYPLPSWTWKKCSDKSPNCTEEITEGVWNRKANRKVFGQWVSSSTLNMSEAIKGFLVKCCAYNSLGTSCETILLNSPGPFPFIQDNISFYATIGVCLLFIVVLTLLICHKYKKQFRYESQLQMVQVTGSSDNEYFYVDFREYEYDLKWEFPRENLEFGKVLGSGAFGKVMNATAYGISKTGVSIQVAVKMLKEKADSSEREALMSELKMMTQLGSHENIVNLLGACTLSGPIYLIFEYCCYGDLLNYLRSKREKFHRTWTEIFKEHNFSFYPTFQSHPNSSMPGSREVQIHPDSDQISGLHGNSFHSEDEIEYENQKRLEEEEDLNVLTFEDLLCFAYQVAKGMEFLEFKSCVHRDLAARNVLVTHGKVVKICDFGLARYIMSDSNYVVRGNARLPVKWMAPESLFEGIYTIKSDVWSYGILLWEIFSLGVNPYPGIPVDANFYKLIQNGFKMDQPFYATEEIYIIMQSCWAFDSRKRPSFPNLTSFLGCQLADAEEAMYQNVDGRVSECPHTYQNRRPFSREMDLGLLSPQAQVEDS
Particulars: at 0.1 µM.

For experiment [19], the target named is Non-receptor tyrosine-protein kinase TYK2 (Homo sapiens) (UniProt P29597). Particulars: at 1 µM.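 Note: values are mean percent inhibition of TYK2 kinase.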
Sequence of Non-receptor tyrosine-protein kinase TYK2 (Homo sapiens) (P29597 whole entry): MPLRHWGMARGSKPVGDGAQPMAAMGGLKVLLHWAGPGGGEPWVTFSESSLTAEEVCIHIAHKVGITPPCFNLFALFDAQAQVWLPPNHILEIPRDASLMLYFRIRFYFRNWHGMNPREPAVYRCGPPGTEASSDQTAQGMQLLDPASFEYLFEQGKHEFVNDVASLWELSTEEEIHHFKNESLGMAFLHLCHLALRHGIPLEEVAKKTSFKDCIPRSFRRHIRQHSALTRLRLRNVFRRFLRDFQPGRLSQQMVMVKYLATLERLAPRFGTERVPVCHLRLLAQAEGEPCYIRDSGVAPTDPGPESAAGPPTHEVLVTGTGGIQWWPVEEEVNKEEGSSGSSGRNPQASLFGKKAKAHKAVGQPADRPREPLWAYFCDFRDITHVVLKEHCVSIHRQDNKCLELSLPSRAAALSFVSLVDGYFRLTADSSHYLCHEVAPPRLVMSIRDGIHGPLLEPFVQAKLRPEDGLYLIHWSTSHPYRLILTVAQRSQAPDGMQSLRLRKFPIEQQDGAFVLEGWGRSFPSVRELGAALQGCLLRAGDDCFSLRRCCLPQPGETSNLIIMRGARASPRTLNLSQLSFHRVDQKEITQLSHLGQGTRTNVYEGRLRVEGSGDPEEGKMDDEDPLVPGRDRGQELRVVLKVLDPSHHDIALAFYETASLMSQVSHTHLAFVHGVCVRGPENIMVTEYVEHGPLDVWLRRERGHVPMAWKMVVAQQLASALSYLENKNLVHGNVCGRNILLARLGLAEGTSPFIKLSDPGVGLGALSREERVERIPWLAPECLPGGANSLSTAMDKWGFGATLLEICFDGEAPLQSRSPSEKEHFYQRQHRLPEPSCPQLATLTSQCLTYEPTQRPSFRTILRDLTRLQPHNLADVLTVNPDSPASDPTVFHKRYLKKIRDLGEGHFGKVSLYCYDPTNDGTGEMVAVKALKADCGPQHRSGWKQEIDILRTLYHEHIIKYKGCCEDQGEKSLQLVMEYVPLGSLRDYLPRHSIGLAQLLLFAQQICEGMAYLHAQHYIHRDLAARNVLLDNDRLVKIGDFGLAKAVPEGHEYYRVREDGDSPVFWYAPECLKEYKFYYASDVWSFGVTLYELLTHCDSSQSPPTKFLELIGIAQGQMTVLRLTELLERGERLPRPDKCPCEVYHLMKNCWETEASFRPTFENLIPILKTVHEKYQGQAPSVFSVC
The target of experiment [20] is T2, Tyrosine-protein kinase receptor TYRO3 (Homo sapiens) (UniProt Q06418).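 Note: reported percentages are averaged inhibition values of TYRO3 kinase activity.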
T2 sequence (whole entry): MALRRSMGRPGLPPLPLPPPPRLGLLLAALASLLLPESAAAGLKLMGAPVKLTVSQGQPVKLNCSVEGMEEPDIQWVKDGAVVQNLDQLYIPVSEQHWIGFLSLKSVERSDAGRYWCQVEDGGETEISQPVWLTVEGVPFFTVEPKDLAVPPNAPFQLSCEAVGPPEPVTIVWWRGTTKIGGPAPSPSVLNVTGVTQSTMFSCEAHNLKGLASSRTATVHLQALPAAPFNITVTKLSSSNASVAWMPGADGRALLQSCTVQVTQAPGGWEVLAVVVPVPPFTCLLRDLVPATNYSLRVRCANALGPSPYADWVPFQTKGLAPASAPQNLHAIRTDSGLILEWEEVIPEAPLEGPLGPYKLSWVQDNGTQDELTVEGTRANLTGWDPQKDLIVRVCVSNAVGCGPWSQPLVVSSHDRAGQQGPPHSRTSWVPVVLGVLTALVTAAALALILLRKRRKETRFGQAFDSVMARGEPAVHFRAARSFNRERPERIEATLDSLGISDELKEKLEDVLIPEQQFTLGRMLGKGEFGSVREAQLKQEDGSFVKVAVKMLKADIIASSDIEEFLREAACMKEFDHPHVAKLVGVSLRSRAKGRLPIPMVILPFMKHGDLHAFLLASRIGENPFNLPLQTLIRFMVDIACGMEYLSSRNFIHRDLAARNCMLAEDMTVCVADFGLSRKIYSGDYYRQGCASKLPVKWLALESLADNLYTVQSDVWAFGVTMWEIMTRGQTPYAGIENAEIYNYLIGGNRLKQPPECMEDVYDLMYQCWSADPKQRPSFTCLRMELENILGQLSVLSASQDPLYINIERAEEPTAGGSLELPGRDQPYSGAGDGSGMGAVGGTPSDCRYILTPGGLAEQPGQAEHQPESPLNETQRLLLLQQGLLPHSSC
Particulars: at 0.1 µM.

Sequence of Tyrosine-protein kinase Fes/Fps (Homo sapiens) (P07332 whole entry): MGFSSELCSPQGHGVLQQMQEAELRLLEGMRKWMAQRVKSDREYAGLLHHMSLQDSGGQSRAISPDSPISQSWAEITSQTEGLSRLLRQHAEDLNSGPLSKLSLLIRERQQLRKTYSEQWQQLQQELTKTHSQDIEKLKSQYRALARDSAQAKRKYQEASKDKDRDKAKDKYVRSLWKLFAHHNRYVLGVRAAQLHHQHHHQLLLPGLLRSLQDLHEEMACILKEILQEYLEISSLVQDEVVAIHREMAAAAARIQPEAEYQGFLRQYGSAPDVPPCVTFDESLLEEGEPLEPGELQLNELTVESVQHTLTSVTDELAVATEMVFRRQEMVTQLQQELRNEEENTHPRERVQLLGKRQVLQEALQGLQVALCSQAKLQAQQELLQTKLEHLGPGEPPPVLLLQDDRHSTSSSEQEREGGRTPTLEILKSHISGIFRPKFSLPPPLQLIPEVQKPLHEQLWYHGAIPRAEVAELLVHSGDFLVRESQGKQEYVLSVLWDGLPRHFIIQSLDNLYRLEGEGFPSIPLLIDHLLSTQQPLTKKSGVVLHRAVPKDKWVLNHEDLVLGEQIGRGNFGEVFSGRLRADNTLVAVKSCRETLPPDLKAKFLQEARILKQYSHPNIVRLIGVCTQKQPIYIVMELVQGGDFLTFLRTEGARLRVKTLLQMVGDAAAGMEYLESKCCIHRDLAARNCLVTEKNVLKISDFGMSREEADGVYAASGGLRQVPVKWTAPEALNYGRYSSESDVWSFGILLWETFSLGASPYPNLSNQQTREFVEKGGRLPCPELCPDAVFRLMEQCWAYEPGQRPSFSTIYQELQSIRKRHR
Sequence of Tyrosine-protein kinase Fer (Homo sapiens) (P16591 whole entry, looked up): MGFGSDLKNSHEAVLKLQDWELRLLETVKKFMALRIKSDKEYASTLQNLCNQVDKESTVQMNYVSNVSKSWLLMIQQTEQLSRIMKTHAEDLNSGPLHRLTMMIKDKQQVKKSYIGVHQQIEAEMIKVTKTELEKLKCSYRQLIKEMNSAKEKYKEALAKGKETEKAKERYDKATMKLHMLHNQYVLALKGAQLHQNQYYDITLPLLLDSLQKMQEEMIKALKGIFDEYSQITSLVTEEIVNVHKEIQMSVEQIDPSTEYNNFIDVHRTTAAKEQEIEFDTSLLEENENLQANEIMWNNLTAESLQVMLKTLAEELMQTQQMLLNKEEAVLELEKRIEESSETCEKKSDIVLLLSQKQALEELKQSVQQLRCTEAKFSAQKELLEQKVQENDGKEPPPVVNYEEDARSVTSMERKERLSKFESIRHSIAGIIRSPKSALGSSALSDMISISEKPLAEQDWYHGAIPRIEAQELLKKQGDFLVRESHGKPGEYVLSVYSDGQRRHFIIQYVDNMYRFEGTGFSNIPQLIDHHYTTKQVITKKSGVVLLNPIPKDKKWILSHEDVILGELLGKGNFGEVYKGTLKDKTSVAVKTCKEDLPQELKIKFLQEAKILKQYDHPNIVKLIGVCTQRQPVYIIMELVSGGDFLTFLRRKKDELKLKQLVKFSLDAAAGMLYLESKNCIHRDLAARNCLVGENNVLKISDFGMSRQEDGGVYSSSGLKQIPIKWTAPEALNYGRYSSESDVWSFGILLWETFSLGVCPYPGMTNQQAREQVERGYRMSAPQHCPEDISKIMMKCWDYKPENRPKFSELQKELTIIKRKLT
Sequence of Fibroblast growth factor receptor 4 (Homo sapiens) (P22455 22-802 limits assumed): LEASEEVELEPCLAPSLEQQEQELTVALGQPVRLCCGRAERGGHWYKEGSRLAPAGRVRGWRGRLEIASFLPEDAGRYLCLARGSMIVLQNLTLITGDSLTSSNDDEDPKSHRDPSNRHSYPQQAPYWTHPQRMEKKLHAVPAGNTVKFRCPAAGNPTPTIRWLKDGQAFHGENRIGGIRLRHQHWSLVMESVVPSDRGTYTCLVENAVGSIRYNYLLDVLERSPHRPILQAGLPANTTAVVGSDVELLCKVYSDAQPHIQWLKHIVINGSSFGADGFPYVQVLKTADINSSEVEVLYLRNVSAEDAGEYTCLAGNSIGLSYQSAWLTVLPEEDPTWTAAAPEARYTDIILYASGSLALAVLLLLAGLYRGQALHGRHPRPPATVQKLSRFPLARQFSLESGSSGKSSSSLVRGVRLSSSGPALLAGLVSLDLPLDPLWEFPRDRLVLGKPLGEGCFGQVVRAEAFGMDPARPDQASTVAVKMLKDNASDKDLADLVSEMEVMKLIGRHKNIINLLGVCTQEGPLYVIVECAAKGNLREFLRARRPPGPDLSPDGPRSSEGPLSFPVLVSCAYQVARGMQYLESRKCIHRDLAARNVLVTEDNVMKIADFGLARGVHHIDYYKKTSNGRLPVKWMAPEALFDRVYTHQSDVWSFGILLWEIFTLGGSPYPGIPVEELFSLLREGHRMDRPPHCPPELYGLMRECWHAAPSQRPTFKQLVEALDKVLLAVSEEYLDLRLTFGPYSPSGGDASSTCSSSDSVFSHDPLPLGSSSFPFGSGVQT

Take `COC(=O)c1ccc2c(c1)C(=Cc1cc(Br)c(O)c(Br)c1)C(=O)N2`: the inhibition came out at 7.48% in experiment [1]; 3.27% in experiment [2]; 4.01% in experiment [3]; 3.15% in [4]; 6.87% in experiment [5]; 7.19% in experiment [6]. The inhibition in experiment [7] is 8.86%; in experiment [8], 8.03%; in experiment [9] it was 5.51%; in experiment [10] it was 4.35%; in experiment [11], 3.36%; in experiment [12], 0.15%. The inhibition in [13] is 9.32%; in [14], 2.43%; in experiment [15] it was 2.64%; in [16], 5.48%; in experiment [17], 7.6%; in [18] it was -0.04%. The inhibition in experiment [19] is 51.5%; in experiment [20], 2.46%.

On to `COc1cc2ncnc(Nc3ccc(C)c(O)c3)c2cc1OC`, for which the inhibition in experiment [1] is 7.9%; in experiment [2], 2.91%; in experiment [3], 3.54%; in experiment [4], 4.9%; in experiment [5] it was 17.2%; in experiment [6], 5.64%. Moreover, the inhibition in [7] was 15.8%; in experiment [8], 6.03%; in experiment [9], 10.2%; in experiment [10], -0.45%; in experiment [11], 4.07%; in experiment [12], 15.3%. In addition, the inhibition in [13] is 46.2%; in [14], 74.6%; in [15] it was 93.2%; in experiment [16] it was 0.71%; in experiment [17], 3.03%; in [18] it was -2.6%. The inhibition is -3.35% in experiment [19] and 6.68% in experiment [20].

Consider `Cc1cc(Cl)cc2c1NC(=O)C2=NNc1ccc(S(N)(=O)=O)cc1`, for which the inhibition in experiment [1] is 5.08%; in [2], 0.93%; in [3], 0.42%; in [4], 3.14%; in experiment [5], 2.77%; in experiment [6], 1.45%. The inhibition is 3.49% in [7]; 1.47% in experiment [8]; 0.97% in [9]; -0.13% in experiment [10]; 2.64% in experiment [11]; 4.99% in experiment [12]. In addition, the inhibition in [13] was 2.96%; in experiment [14] it was 0.01%; in experiment [15], -0.12%; in experiment [16], 2.63%; in [17] it was 1.85%; in experiment [18] it was -2.63%. The inhibition in [19] stood at 0.66%; in [20] it was 1.11%.

For the compound `CN(C)C(=O)O[C@@H]1CN[C@@H](C#Cc2cc3ncnc(Nc4ccc(OCc5cccc(F)c5)c(Cl)c4)c3s2)C1`, the inhibition in experiment [1] was -0.72%; in experiment [2], -0.22%; in [3], 1.12%; in [4], -0.27%; in experiment [5], 1.69%; in experiment [6] it was 0.19%. Besides, the inhibition in experiment [7] is 4.88%; in [8] it was -0.96%; in experiment [9], 2.96%; in experiment [10], -1.62%; in [11] it was 0.26%; in [12], 4.03%. The inhibition in [13] is 8.75%; in [14] it was -0.77%; in [15], 1.01%; in experiment [16], -1.89%; in [17], -0.37%; in [18] it was -2.1%. The inhibition in experiment [19] is 0.28%; in [20], -0.78%.

On to `Cc1ccc(Nc2ccnc(Nc3cccc(C(N)=O)c3)n2)cc1O`, for which the inhibition came out at 23.4% in experiment [1]; 2.5% in [2]; 10.7% in [3]; 4.6% in experiment [4]; 34.8% in experiment [5]; 1.51% in experiment [6]. The inhibition in [7] is 26.6%; in experiment [8] it was 3.55%; in experiment [9], 18.4%; in experiment [10] it was -3.61%; in [11] it was 3.08%; in experiment [12], 52.6%. Moreover, the inhibition was found to be 72.8% in experiment [13]; 69.9% in [14]; 97.8% in experiment [15]; 18.8% in experiment [16]; 64.5% in experiment [17]; 30.1% in experiment [18]. Moreover, the inhibition turned out to be 16.9% in experiment [19] and 13.1% in [20].

The inhibition is the change of the read-out against control, counted positive when it falls.
